Experiment [1] can be described thus: qHTS assay to identify aromatase inhibitors - cell viability counter screen (AID 743084).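 Further: cells stimulated with testosterone during compound exposure; nearly all actives have a fitted effect of over 55% in size.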 Background: Quantitative high-throughput screening tests each substance at several concentrations.
The target in experiment [2] is Aryl hydrocarbon receptor (Homo sapiens) (UniProt P35869). Put plainly: qHTS assay to identify small molecule that activate the aryl hydrocarbon receptor (AhR) signaling pathway (AID 743085). Further: nearly all actives have a fitted effect of over 15% in size. Further: potency means the concentration at half of the fitted maximal effect.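 On activation: HG2L7.5c1 human HepG2 liver cells with stably integrated DRE-driven firefly reporter; series mostly up to about 70 µM.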 In outline:
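Measured in HG2L7.5c1 cells: CellTiter-Fluor signal (30 min incubation, 37C) for viability, then luciferase luminescence (30 min, room temperature). Compound contact time was 24 h at 37C, following a 5 h pre-incubation.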

A short description of experiment [3]: qHTS assay to identify small molecule that activate the aryl hydrocarbon receptor (AhR) signaling pathway - cell viability counter screen (AID 743086). Further: series mostly up to about 70 µM; nearly all actives have a fitted effect of over 45% in size. Summed up: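 Cytotoxicity counter screen: CellTiter-Fluor signal (30 min, 37 C) in 4000 HepG2 cells/well carrying the DRE-luciferase reporter, following 24 h compound exposure at 37 C.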
The nature of experiment [4]: qHTS assay to identify small molecule antagonists of the peroxisome proliferator-activated receptor gamma (PPARg) signaling pathway - cell viability counter screen (AID 743194). Further: nearly all actives have a fitted effect of over 55% in size. In outline: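 Viability was measured as CellTiter-Glo luminescence in GeneBLAzer PPARg UAS-bla HEK293H cells. These cells had been exposed 17 h at 37 C to compounds together with rosiglitazone at 50 nM final, with the beta-lactamase readout taken in the same wells.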

Experiment [5] in a line: qHTS assay for small molecule agonists of the antioxidant response element (ARE) signaling pathway (AID 743202; active means well fitted activation curve with a large enough effect in the signal ratio in the repeat runs, not every such curve was filed as active; the % refers to the signal ratio; further: potency means the concentration at half of the fitted maximal effect). Summed up:
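Beta-lactamase reporter activity, read as fluorescence intensity, reflects ARE/Nrf2 pathway induction in HepG2 cells after 16 h compound exposure at 37 C; substrate loading was 2 h at room temperature.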

Experiment [6] can be described thus: qHTS assay for small molecule agonists of the antioxidant response element (ARE) signaling pathway - cell viability counter screen (AID 743203; calls by dose curve; further: nearly all actives have a fitted effect of over 55% in size). Summed up:
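Parallel cytotoxicity read-out for the ARE-bla screen: HepG2 reporter cells, 16 hrs with compounds, then CellTiter-Glo luminescence.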

Experiment [7] can be described thus: qHTS assay for small molecule activators of the heat shock response signaling pathway - cell viability counter screen (AID 743209). Further: nearly all actives have a fitted effect of over 50% in size. In outline: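 To flag cytotoxic compounds, HSE-bla HeLa cells plated at 1500 cells/well were dosed for 5 h at 37 C, followed by the reporter FRET read and then CellTiter-Glo, with luminescence recorded 30 min after reagent addition.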

The nature of experiment [8]: qHTS assay for small molecule activators of the heat shock response signaling pathway (AID 743210; active means well fitted activation curve with a large enough effect in the signal ratio in the repeat runs, with a control signal flat, not every such curve was filed as active; the % refers to the signal ratio;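 further: HeLa cells with beta-lactamase reporter driven by heat shock elements; series mostly up to about 63 µM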). Summed up:
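Fluorescence from a cleaved B/G FRET substrate (2.5 h, room temp) reports HSE-driven beta-lactamase in HeLa cells treated 5 h at 37 C with DMSO-dissolved compounds.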

Experiment [9] has as its target Peroxisome proliferator-activated receptor gamma (Homo sapiens) (UniProt P37231). The experiment in a line: qHTS assay to identify small molecule antagonists of the peroxisome proliferator-activated receptor gamma (PPARg) signaling pathway (AID 743191; calls by dose curve; further: series mostly up to about 63 µM; nearly all actives have a fitted effect of over 30% in size). Summed up:
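Beta-lactamase reporter under UAS control in HEK293H PPARg-bla cells; compound treatment 17 h at 37C. Read-out: fluorescence intensity after 1 h room-temperature incubation with LiveBLAzer B/G FRET substrate.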

Experiment [10] has the same target. Put plainly: qHTS assay to identify small molecule agonists of the peroxisome proliferator-activated receptor gamma (PPARg) signaling pathway (AID 743094; active means well fitted activation curve with a large enough effect in the signal ratio in the repeat runs, not every such curve was filed as active; the % refers to the signal ratio). In outline:
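Fluorescence-based beta-lactamase readout in HEK293H PPARg UAS-bla cells after 17 h compound exposure (37C) and 1 h B/G FRET substrate incubation at room temperature.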

SMILES strings stand for the structures. Records with an inconclusive call do not appear. A number with no mark means an inactive call. Active and inactive are the calls of the source. Unless noted, the call rests on the fitted dose curve; in most records, active means well fitted curve in the direction sought with a large enough effect in the repeat runs; inconclusive means weak or mixed curves; inactive means no such curve, though single readings can be large; an effect the other way counts as inactive or inconclusive. Positions of bridges follow the written chain, without caps; N, C: chain ends. Non-standard residues stand in square brackets, D forms with d. Residues, ends and D or L forms follow the SMILES beside them. hArg = N=C(N)NCCCC[C@H](N)C(=O)O; Mpa = O=C(O)CCS

We go through 30 compounds from PubChem BioAssay (Tox21).

Chain of Peroxisome proliferator-activated receptor gamma (Homo sapiens) (P37231 whole entry, looked up): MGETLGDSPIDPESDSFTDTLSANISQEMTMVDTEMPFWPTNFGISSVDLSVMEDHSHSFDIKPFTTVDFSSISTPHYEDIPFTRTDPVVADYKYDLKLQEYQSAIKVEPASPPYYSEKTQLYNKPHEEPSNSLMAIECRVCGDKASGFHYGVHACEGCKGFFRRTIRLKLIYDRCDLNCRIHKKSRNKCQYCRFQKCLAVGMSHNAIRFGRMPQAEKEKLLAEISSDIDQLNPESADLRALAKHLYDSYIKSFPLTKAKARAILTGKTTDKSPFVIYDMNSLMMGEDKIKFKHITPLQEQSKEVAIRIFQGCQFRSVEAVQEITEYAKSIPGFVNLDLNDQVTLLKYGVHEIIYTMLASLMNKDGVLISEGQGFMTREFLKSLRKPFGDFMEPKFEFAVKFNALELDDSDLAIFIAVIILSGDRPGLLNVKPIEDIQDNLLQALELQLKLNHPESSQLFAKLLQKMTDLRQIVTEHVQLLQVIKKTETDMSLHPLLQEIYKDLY
Chain of Aryl hydrocarbon receptor (Homo sapiens) (P35869 whole entry, looked up): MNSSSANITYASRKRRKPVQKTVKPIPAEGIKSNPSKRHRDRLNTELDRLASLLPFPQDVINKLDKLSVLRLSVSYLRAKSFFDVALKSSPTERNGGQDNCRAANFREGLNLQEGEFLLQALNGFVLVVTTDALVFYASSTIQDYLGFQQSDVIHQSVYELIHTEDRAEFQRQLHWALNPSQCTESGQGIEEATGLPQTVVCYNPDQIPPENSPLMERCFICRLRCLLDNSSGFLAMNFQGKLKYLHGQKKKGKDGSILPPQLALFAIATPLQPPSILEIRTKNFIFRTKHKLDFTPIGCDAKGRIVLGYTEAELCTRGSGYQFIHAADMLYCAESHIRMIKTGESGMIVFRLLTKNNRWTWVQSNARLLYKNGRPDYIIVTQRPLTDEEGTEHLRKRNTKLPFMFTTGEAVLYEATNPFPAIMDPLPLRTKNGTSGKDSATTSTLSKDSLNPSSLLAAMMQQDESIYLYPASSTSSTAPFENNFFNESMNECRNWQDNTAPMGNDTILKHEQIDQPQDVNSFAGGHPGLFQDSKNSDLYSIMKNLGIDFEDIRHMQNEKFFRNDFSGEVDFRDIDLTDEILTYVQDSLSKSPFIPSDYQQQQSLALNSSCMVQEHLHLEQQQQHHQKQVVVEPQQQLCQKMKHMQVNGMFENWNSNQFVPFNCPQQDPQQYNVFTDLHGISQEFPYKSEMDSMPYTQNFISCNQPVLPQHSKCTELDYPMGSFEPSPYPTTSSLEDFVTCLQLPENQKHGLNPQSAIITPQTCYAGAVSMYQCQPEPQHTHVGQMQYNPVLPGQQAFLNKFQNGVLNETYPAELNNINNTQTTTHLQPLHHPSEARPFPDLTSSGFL

As for `CC1CC(=O)CC(C)(C)C1` (centres undefined), the Potency entry in experiment [1], in experiment [2], in experiment [3], in experiment [5] and in experiment [7] was “inactive” in each case. In addition, the compound was classed as inactive in experiment [4], in [6] and in experiment [8].

Consider `O=C[O][Al]([O]C=O)[O]C=O`, for which the Potency entry in [1], in experiment [2], in experiment [3], in experiment [5] and in experiment [7] was “inactive” each time. Also, the result in experiment [4], in experiment [6] and in experiment [8] was inactive.

On to `COc1ccc2c(c1)c1c3n2CCN(C)C3=NCC1`, for which the Potency entry in [1], in experiment [3], in experiment [5] and in experiment [7] was “inactive” in each case. Moreover, the Potency in [2] is 13.3 µM (active). In addition, the outcome in experiment [9], in experiment [6] and in experiment [8] was inactive.

For the compound `COC(=O)c1cccc(Cl)c1`, the Potency result in experiment [1], in [2], in experiment [10], in experiment [5] and in experiment [7] was “inactive” throughout. Besides, the call in experiment [9], in [4], in experiment [6] and in experiment [8] was inactive.

Turning to `CC(=O)O[C@@H]1CC2CCC1(C)C2(C)C` (some centres undefined), the Potency entry in experiment [1], in experiment [2], in [3], in experiment [5] and in experiment [7] was “inactive” throughout. Also, the compound was classed as inactive in experiment [9], in experiment [4], in experiment [6] and in [8].

Turning to `CC(=O)CC(=O)OC(C)(C)C`, the Potency result in experiment [1], in experiment [2], in experiment [3] and in experiment [7] was “inactive” each time. Also, the call in [4] and in experiment [6] was inactive.

Consider `C/C(CC(C)C)=N\O`, for which the Potency entry in experiment [1], in experiment [2], in experiment [3], in [5] and in experiment [7] was “inactive” each time. Also, the outcome in experiment [6] and in experiment [8] was inactive.

`NC(=O)[C@@H]1CSSCCC(=O)N[C@@H](CCCCN=C(N)N)C(=O)NCC(=O)N[C@@H](CC(=O)O)C(=O)N[C@@H](Cc2c[nH]c3ccccc23)C(=O)N2CCC[C@H]2C(=O)N1` ([Mpa][hArg]GDWPC-NH2; disulfide 1-7): the Potency result in [1], in experiment [2], in experiment [10], in experiment [5] and in experiment [7] was “inactive” throughout. For the same compound, the compound was called inactive in experiment [9], in experiment [4], in [6] and in [8].

As to `C=C(C)[C@@H]1CC=C(C)C(=O)C1`, the Potency result in experiment [1], in experiment [2], in [3], in experiment [5] and in experiment [7] was “inactive” in each case. For the same compound, the outcome in experiment [6] and in [8] was inactive.

As for `COS(=O)(=O)O`, the Potency result in experiment [1], in [2], in [3], in experiment [5] and in experiment [7] was “inactive” throughout. Further, the outcome in experiment [4] and in experiment [6] was inactive.

With `CCNC(=O)NCc1cccc(Cl)c1`, the Potency entry in experiment [1], in [2], in [3], in experiment [5] and in experiment [7] was “inactive” throughout. The compound was called inactive in [9], in experiment [4], in experiment [6] and in experiment [8].

Regarding `CC(C)=CCC[C@@](C)(O)[C@H]1CC=C(C)CC1`, the Potency entry in [1], in [2], in experiment [3], in [5] and in [7] was “inactive” in each case. Also, the compound was classed as inactive in experiment [9], in [4] and in experiment [6].

As to `CC(C)[C@H]1CC[C@H](C)C[C@@H]1O`, the Potency result in experiment [1], in experiment [2], in [3], in experiment [5] and in experiment [7] was “inactive” throughout. The call in [4] and in [6] was inactive.

For the compound `CCCCCCCCCCCCCCC(=O)NC(CO)CCCCCCCCCCCCCC` (centres undefined), the Potency result in experiment [1], in [2], in experiment [10], in [5] and in experiment [7] was “inactive” throughout. The call in experiment [9], in [4], in [6] and in experiment [8] was inactive.

For the compound `O=C(O)CCCCCC(=O)O`, the Potency result in experiment [1], in experiment [2], in [3] and in experiment [7] was “inactive” throughout. Further, the compound was called inactive in [9], in experiment [6] and in experiment [8].

In the case of `CC1=C(O)C(=O)C(C)O1` (centres undefined), the Potency entry in experiment [1], in experiment [2], in [3], in [5] and in [7] was “inactive” in each case. In addition, the call in experiment [4], in experiment [6] and in experiment [8] was inactive.

In the case of `CC1OCCC1=O` (centres undefined), the Potency entry in [1], in experiment [2], in [3], in [5] and in experiment [7] was “inactive” in each case. Moreover, the call in experiment [4] and in experiment [6] was inactive.

Consider `CN(C)CCCO[C@@H]1[C@H]2OC(C)(C)O[C@H]2O[C@@H]1C(O)CO` (some centres undefined), for which the Potency result in experiment [1], in experiment [2], in experiment [3], in experiment [5] and in experiment [7] was “inactive” in each case. Further, the compound was called inactive in experiment [9], in [4], in [6] and in experiment [8].

Take `CCC/C=C(\C=O)CC`: the Potency entry in experiment [1], in [2], in experiment [3], in experiment [5] and in experiment [7] was “inactive” each time. Also, the compound was called inactive in [4], in experiment [6] and in experiment [8].

In the case of `CC(C)Cn1cnc2c1c(=O)n(C)c(=O)n2C`, the Potency result in experiment [1], in experiment [2], in [3], in experiment [5] and in [7] was “inactive” throughout. The compound was classed as inactive in experiment [9], in [4], in experiment [6] and in experiment [8].

Regarding `CCO[Si](CC)(OCC)OCC`, the Potency result in [1], in experiment [2], in experiment [3], in experiment [5] and in experiment [7] was “inactive” in each case. The compound was classed as inactive in experiment [4], in [6] and in experiment [8].

Take `O=C(NCN1CCOCC1)c1cnccn1`: the Potency entry in [1], in experiment [2], in experiment [3], in [5] and in experiment [7] was “inactive” in each case. Moreover, the compound was called inactive in experiment [9], in [4] and in [6].

Take `CC(=O)CC(=O)Nc1ccc(C)cc1C`: the Potency result in experiment [1], in experiment [2], in experiment [3], in experiment [5] and in experiment [7] was “inactive” each time. Besides, the compound was called inactive in experiment [4] and in experiment [6].

`O=NN(CCCl)C(=O)NC1CCCCC1`: the Potency entry in [1], in [2], in [3], in [5] and in experiment [7] was “inactive” throughout. In addition, the outcome in experiment [4] and in experiment [6] was inactive.

On to `CC(C)(C)NC[C@H](O)COc1cccc2c1CCCC2=O`, for which the Potency result in [1], in [2], in [3], in [5] and in [7] was “inactive” each time. For the same compound, the result in experiment [9], in experiment [4], in [6] and in experiment [8] was inactive.

Consider `CC(C)OC(=O)OCOP(=O)(CO[C@H](C)Cn1cnc2c(N)ncnc21)OCOC(=O)OC(C)C`, for which the Potency entry in experiment [1], in experiment [2], in experiment [10] and in experiment [7] was “inactive” each time. Further, the compound was called inactive in experiment [9], in experiment [4], in experiment [6] and in [8]. For the same compound, the Potency in experiment [5] is 11.9 µM (active).

With `CCCC(=O)Nc1ccc(OCC(O)CNC(C)C)c(C(C)=O)c1` (centres undefined), the Potency entry in experiment [1], in experiment [2], in experiment [3], in experiment [5] and in [7] was “inactive” in each case. Also, the compound was called inactive in experiment [4], in experiment [6] and in experiment [8].

For the compound `OC[C@@H](O)C(O)[C@@H](O)CO` (some centres undefined), the Potency entry in experiment [1], in experiment [2], in experiment [3] and in [7] was “inactive” throughout. The outcome in [9], in experiment [4] and in [6] was inactive.

Consider `c1ccc(-c2nn[nH]n2)cc1`, for which the Potency entry in experiment [1], in experiment [2], in experiment [10], in experiment [5] and in experiment [7] was “inactive” in each case. The compound was classed as inactive in [9], in experiment [4] and in experiment [6].

Turning to `Cc1ncc([N+](=O)[O-])n1CC(C)O` (centres undefined), the Potency entry in experiment [1], in experiment [2], in experiment [3], in experiment [5] and in experiment [7] was “inactive” each time. Besides, the compound was called inactive in experiment [9], in experiment [4], in experiment [6] and in experiment [8].
